PMC7819943, “Rice protein-binding microarrays: a tool to detect cis-acting elements near promoter regions in rice”
In all, about 68,000 sequences were measured (“fluorescence intensity (a.u.)”: median about 9,100, highest 2% from about 16,000 on). What follows is part of a selection rich in the highest values, with near analogues and random picks from the rest.

What follows are sequences tested against OsWRKY34 (Oryza sativa, UniProt Q0JBA9 1-250) (assay: protein-binding microarray (RPBM); PBS, 2% BSA, 51.3 ng/ul salmon testes DNA, 50 uM zinc acetate, 200 nM TF, 25 C, 1 h; high values mean tight binding). Conditions: protein: recombinant; tags: N-terminal polyhistidine and DsRed monomer fusion (pET32a); label: CyDye5-dUTP incorporated in the synthesized complementary strand; 3' TTTTT single-stranded linker to array surface; dsDNA, one strand shown.
Sequence of OsWRKY34 (Q0JBA9 entry or part of it): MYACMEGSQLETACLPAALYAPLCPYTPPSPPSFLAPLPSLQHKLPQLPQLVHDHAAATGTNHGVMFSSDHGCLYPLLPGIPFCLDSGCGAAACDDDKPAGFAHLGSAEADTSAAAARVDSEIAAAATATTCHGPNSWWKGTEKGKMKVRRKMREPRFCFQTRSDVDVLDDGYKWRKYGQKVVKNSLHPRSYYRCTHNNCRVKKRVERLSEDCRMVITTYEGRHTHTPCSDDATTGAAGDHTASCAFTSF
Outline: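 Binding signal here means per-feature fluorescence intensity in arbitrary units. The values were read on an Axon 4000B scanner after a custom Agilent array, double-stranded by primer extension with Cy5-dUTP, was incubated with 200 nM protein at 25 °C for 1 h in PBS with 2% BSA, salmon testes DNA and 50 µM zinc acetate, then washed. The proteins were transcription factors with an N-terminal polyhistidine tag and DsRed, expressed in E. coli BL21-CodonPlus and purified on Ni–NTA.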
For “CTCCTACTGCCTACCGCCGACGCAGAACTCCGTGGGTTACCGGAGTCACCTAGTGCAG”, the binding signal was 8210 fluorescence intensity (a.u.). “TTCTTTTTATATTTTCTTTTGTTGGTTTTTTTCGTCTCAACGGAGTCACCTAGTGCAG” was tested, and the binding signal was 13200 fluorescence intensity (a.u.). For “CATATGTTTACACCCAAATTTGGCACCTAGGATTAAAATACGGAGTCACCTAGTGCAG”, the binding signal was 8350 fluorescence intensity (a.u.). With “CTTTTTATTACCGGTGTTTCGCTTTGGACCACCCTTCAACCGGAGTCACCTAGTGCAG” the binding signal was 9170 fluorescence intensity (a.u.). “ACTTTGTAGCCCAATAACCACTATTTGATTCAACAGGTTTCGGAGTCACCTAGTGCAG” was tested, and the binding signal was 9900 fluorescence intensity (a.u.). With “CGTGTCTTGTGTGTTTCCTGTCTCGCGAGCCTTCCACATACGGAGTCACCTAGTGCAG” the binding signal was 15000 fluorescence intensity (a.u.). In the case of “CGGGTAGGGTGGGGTGGGGCGGGGTGGGGTTGGCGGCGACCGGAGTCACCTAGTGCAG”, the binding signal is reported as 39500 fluorescence intensity (a.u.). In the case of “AGCTATTTTACATGTTATTTTTTCATTGTTATCGTACTAACGGAGTCACCTAGTGCAG”, the binding signal is reported as 10500 fluorescence intensity (a.u.). In the case of “ATTTTTTCCTCTAATTAAGTCATATCACATCAATTGTTTTCGGAGTCACCTAGTGCAG”, the binding signal is reported as 10200 fluorescence intensity (a.u.). With “CACGCACCGCCCATGCGTCCTTATCCACCCACCTCTCCACCGGAGTCACCTAGTGCAG” the binding signal was 8240 fluorescence intensity (a.u.). “CTCCGCCTCGCGCCGTTGTCGCCGTCGCCTCGCGCCGCCACGGAGTCACCTAGTGCAG” was tested, and the binding signal was 10100 fluorescence intensity (a.u.). “TTGTCCTCAGCCGGCAGTGTAGGTTCCGGGAGGGCGGGGTCGGAGTCACCTAGTGCAG” was tested, and the binding signal was 19300 fluorescence intensity (a.u.). In the case of “GGAGTGTGGCGGAGCGGGAGTTCGCGGGCGGACGGCGGGGCGGAGTCACCTAGTGCAG”, the binding signal is reported as 11700 fluorescence intensity (a.u.). “AACTTGCGAAAATTTGACTATCAATTAGCTGGGCGATTGACGGAGTCACCTAGTGCAG” was tested, and the binding signal was 32700 fluorescence intensity (a.u.). For “ATACTCCCTCCGTTTCAAAATGTTTGACATCGTTGACTTTCGGAGTCACCTAGTGCAG”, the binding signal was 9980 fluorescence intensity (a.u.). In the case of “ACCTACTTTTCGTCCCTTAATTCTGTGGCTATGTTCAAATCGGAGTCACCTAGTGCAG”, the binding signal is reported as 12700 fluorescence intensity (a.u.). With “GATATTTTGCTTGTATTGTTCGACCACTCGTCTTATTAAACGGAGTCACCTAGTGCAG” the binding signal was 8040 fluorescence intensity (a.u.). “GAACACGATGACATCGGATCGGGTCGGTTTCTCTCTTGCTCGGAGTCACCTAGTGCAG” was tested, and the binding signal was 9010 fluorescence intensity (a.u.). “TTCCTGGTTGCTTCTTTTGCAGTTTTTTTTTTCCCTTCCTCGGAGTCACCTAGTGCAG” was tested, and the binding signal was 10100 fluorescence intensity (a.u.). With “CAGATGGTCTGGTGGTCGGCGGAGGTCCCGGCGCGCGCGTCGGAGTCACCTAGTGCAG” the binding signal was 8360 fluorescence intensity (a.u.). “GGAGGAGGTGGCGGCGGAGGGGTTGGTGGTGGAGGTGGTCCGGAGTCACCTAGTGCAG” was tested, and the binding signal was 20800 fluorescence intensity (a.u.). With “CTCATGTTTGACCATTCGTCTTATTTAAAAACTTTTGTGACGGAGTCACCTAGTGCAG” the binding signal was 8180 fluorescence intensity (a.u.). With “CCTCTCACTGCTAGTGCCCCACACCGTTCTTCGCTGCCCACGGAGTCACCTAGTGCAG” the binding signal was 11800 fluorescence intensity (a.u.). “CTCTCGTTGTTTTTGCTCTTTTGGGTTCGCTCGGAAGATGCGGAGTCACCTAGTGCAG” was tested, and the binding signal was 8490 fluorescence intensity (a.u.). “GTCAAACATGTGCTAAAAAGTCAACAGTGTCAAACATTTCCGGAGTCACCTAGTGCAG” was tested, and the binding signal was 9540 fluorescence intensity (a.u.). “GTCAACTGCCTATCCTAGATATCTATCACTACCGAAAGCCCGGAGTCACCTAGTGCAG” was tested, and the binding signal was 8930 fluorescence intensity (a.u.). With “GAGGTGTGTGTTCGTAGAGATGAGTGCGTGCGCGTTGTGACGGAGTCACCTAGTGCAG” the binding signal was 9140 fluorescence intensity (a.u.). With “CATCCTCCTTCCGGAACCTTCTAGAAGGTTCTCCTCGTACCGGAGTCACCTAGTGCAG” the binding signal was 8530 fluorescence intensity (a.u.). “GACGCGGCGCAGTGCAACCAACAAACCGGGGCGGGCGGGGCGGAGTCACCTAGTGCAG” was tested, and the binding signal was 11800 fluorescence intensity (a.u.). With “CCATTTGTCCACCACCACCTCCACCACCTGACACGTCGTCCGGAGTCACCTAGTGCAG” the binding signal was 8050 fluorescence intensity (a.u.). “AAATTCAAACTAGTTTCTACATAGCCTCTTTTCTCTATTTCGGAGTCACCTAGTGCAG” was tested, and the binding signal was 10900 fluorescence intensity (a.u.). In the case of “GTGGCTTGAAAGGTCTGTGTGTTCTTGTTTGGGATTGAGGCGGAGTCACCTAGTGCAG”, the binding signal is reported as 8440 fluorescence intensity (a.u.). With “GTCAAACATGTGCTAAAAAGTCAACGGTGTCAAACATTTCCGGAGTCACCTAGTGCAG” the binding signal was 17400 fluorescence intensity (a.u.). For “ATCGCCGCAACCACCAACCTCTCGAGGCCGTTCGAATCCCCGGAGTCACCTAGTGCAG”, the binding signal was 12300 fluorescence intensity (a.u.). With “AATGTATGATGCCGTTGACTTTTCGACTAACGTTTGACCACGGAGTCACCTAGTGCAG” the binding signal was 29200 fluorescence intensity (a.u.). “CTGGTTGGTAGGTACTTGCTTGATTAGATTGGGTTTGGTTCGGAGTCACCTAGTGCAG” was tested, and the binding signal was 11500 fluorescence intensity (a.u.). For “CAGTGTCCGTTTTCTCCGACAAACTCGGCGTGGCCACAGTCGGAGTCACCTAGTGCAG”, the binding signal was 9840 fluorescence intensity (a.u.). In the case of “CGCCCAAGCTAGCTAGTGGCCATTATCCCATGGATATTTCCGGAGTCACCTAGTGCAG”, the binding signal is reported as 8280 fluorescence intensity (a.u.). In the case of “CCATTAAAGCCAAGCCACTGTCCTTGTCCATCTTTGTCCACGGAGTCACCTAGTGCAG”, the binding signal is reported as 8190 fluorescence intensity (a.u.). In the case of “TACCTGTTTGTTTTTAAGTTCAGATATTATATTACGTAACCGGAGTCACCTAGTGCAG”, the binding signal is reported as 8930 fluorescence intensity (a.u.). For “AGGTGGTGTAGCGCGCGCGGGTGGGGTTGGGTTACGTGGTCGGAGTCACCTAGTGCAG”, the binding signal was 15600 fluorescence intensity (a.u.). “GGGGATCAGGAGGGATGGGGATTGGGGAGACGAGTGGATGCGGAGTCACCTAGTGCAG” was tested, and the binding signal was 8330 fluorescence intensity (a.u.). With “CATCTTCGCAGCAACTCAGTCATCAGCCCATAGCCATTTACGGAGTCACCTAGTGCAG” the binding signal was 8950 fluorescence intensity (a.u.).
